Measured values reported in PubChem BioAssay (Tox21).
Results filed as inconclusive are left out. Active and inactive are the calls of the source. Calls come from the whole dose curve; as a rule, active = well fitted curve in the direction sought with a large enough effect in the repeat runs; inconclusive = weak or mixed curves; inactive = no such curve, though single readings can be large; an effect the other way counts as inactive or inconclusive.

Columns and labels:
[1] = qHTS RealTime-Glo MT Cell Viability Assay in HEK293 cells - 16 hour (AID 1224872); note: nearly all actives have a fitted effect of over 50% in size; note: potency is the fitted concentration of half-maximal effect
Summary of the method: (§1)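 Luminescence generated by NanoLuc from substrate produced by living HEK293 cells served as the viability signal. Each value reflects the reading at its stated time point during continuous 40 h compound exposure at 37 C.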

[2] = qHTS RealTime-Glo MT Cell Viability Assay in HepG2 cells - 8 hour (AID 1224873); note: nearly all actives have a fitted effect of over 55% in size
Summary of the method: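 HepG2 cells mixed with RealTime-Glo MT reagents (NanoLuc plus cell-permeant prosubstrate) were seeded at 600 cells/well, incubated 5 h at 37 C/5% CO2, then pinned with compounds in DMSO; nonlytic luminescence tracked viability during 40 h treatment.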

[3] = qHTS RealTime-Glo MT Cell Viability Assay in HEK293 cells - 40 hour (AID 1224874); details: RealTime-Glo luminescence; max response: stronger effect = lower value; note: nearly all actives have a fitted effect of over 50% in size; note: potency is the fitted concentration of half-maximal effect
Summary of the method: (§2)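 Viable HEK293 cells reduce a cell-permeant prosubstrate; the product diffuses out and is consumed by NanoLuc in the medium to give light. Compounds went in after a 5 h incubation and plates were read over the treatment course.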

[4] = A CellTox Green Cytotoxicity Assay to monitor cytotoxicity in HEK293 cells - 24 hour (AID 1224875); note: series mostly up to about 77 µM; nearly all actives have a fitted effect of over 45% in size
Summary of the method: (§3)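 Fluorescence intensity, read at 0, 8, 16, 24, 32 and 40 h of compound treatment, reflected dye binding to DNA of dead HEK293 cells; compounds (23 nL, DMSO) were added 5 h after plating cells with reagent.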

[5] = A CellTox Green Cytotoxicity Assay to monitor cytotoxicity in HepG2 cells - 16 hour (AID 1224876); note: nearly all actives have a fitted effect of over 45% in size
Summary of the method: (§4)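 Using 1536-well format, dye-containing HepG2 suspension was seeded, allowed 5 h at 37 C/5% CO2, dosed by pintool with compounds, positive and negative controls, and imaged for fluorescence across 40 h.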

[6] = A CellTox Green Cytotoxicity Assay to monitor cytotoxicity in HepG2 cells - 24 hour (AID 1224878); note: nearly all actives have a fitted effect of over 45% in size; note: potency is the fitted concentration of half-maximal effect
Summary of the method: as §4

[7] = qHTS RealTime-Glo MT Cell Viability Assay in HEK293 cells - 0 hour (AID 1224880); note: top concentration of the series differs between compounds; nearly all actives have a fitted effect of over 45% in size
Summary of the method: as §2

[8] = A CellTox Green Cytotoxicity Assay to monitor cytotoxicity in HEK293 cells - 32 hour (AID 1224881); note: nearly all actives have a fitted effect of over 40% in size
Summary of the method: as §3

[9] = A CellTox Green Cytotoxicity Assay to monitor cytotoxicity in HepG2 cells - 0 hour (AID 1224882); note: nearly all actives have a fitted effect of over 35% in size
Summary of the method: as §4

[10] = qHTS RealTime-Glo MT Cell Viability Assay in HEK293 cells - 24 hour (AID 1224886); note: nearly all actives have a fitted effect of over 50% in size; note: potency is the fitted concentration of half-maximal effect
Summary of the method: as §1

[11] = A CellTox Green Cytotoxicity Assay to monitor cytotoxicity in HEK293 cells - 16 hour (AID 1224888); note: nearly all actives have a fitted effect of over 35% in size
Summary of the method: as §3

[12] = qHTS RealTime-Glo MT Cell Viability Assay in HepG2 cells - 0 hour (AID 1224889); note: nearly all actives have a fitted effect of over 50% in size
Summary of the method: (§5)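 Tox21 10K library screened in qHTS format on HepG2 cells carrying RealTime-Glo reagents. Compounds were added after a 5 h preincubation, and the luminescent signal from continuous culture was measured repeatedly during 40 h treatment.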

[13] = qHTS assay to identify small molecule antagonists of the estrogen receptor alpha (ER-alpha) signaling pathway using the BG1 cell line in the presence of 0.1 nM 17-beta-estradiol - cell viability counter screen (AID 1259241); note: nearly all actives have a fitted effect of over 40% in size
Summary of the method: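 CellTiter-Fluor read (30 min, 37C) on ER-alpha/ERE-luc VM7Luc4E2 cells; 22 hr compound treatment; agonist 0.1 nM E2 final; same-well multiplex.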

[14] = qHTS RealTime-Glo MT Cell Viability Assay in HepG2 cells - 32 hour (AID 1224877); note: nearly all actives have a fitted effect of over 55% in size
Summary of the method: as §5

[15] = A CellTox Green Cytotoxicity Assay to monitor cytotoxicity in HepG2 cells - 40 hour (AID 1224879); note: nearly all actives have a fitted effect of over 40% in size; note: potency is the fitted concentration of half-maximal effect
Summary of the method: as §4

[16] = A CellTox Green Cytotoxicity Assay to monitor cytotoxicity in HepG2 cells - 32 hour (AID 1224883); note: nearly all actives have a fitted effect of over 50% in size
Summary of the method: as §4

[17] = A CellTox Green Cytotoxicity Assay to monitor cytotoxicity in HEK293 cells - 8 hour (AID 1224884); note: nearly all actives have a fitted effect of over 35% in size
Summary of the method: as §3

[18] = qHTS RealTime-Glo MT Cell Viability Assay in HepG2 cells - 16 hour (AID 1224885); note: nearly all actives have a fitted effect of over 50% in size
Summary of the method: as §5

[19] = qHTS RealTime-Glo MT Cell Viability Assay in HEK293 cells - 8 hour (AID 1224887); note: nearly all actives have a fitted effect of over 50% in size; note: potency is the fitted concentration of half-maximal effect
Summary of the method: as §2

[20] = A CellTox Green Cytotoxicity Assay to monitor cytotoxicity in HepG2 cells - 8 hour (AID 1224890); note: nearly all actives have a fitted effect of over 45% in size
Summary of the method: as §4
% is set by controls: 0 for no effect and ±100 for the full control effect.

CC(C)(c1cc(Br)c(OCCO)c(Br)c1)c1cc(Br)c(OCCO)c(Br)c1
active: Potency [1] 17 µM | Potency [3] 12 µM | Potency [10] 12 µM
inactive: Potency [2] | Potency [4] | Potency [5] | Potency [6] | Potency [7] | Potency [8] | Potency [9] | Potency [11] | Potency [12] | Potency [13]

CC(COC(=O)c1ccccc1)OC(=O)c1ccccc1 (stereo not given)
inactive: Potency [1] | Potency [2] | max response [3] -5.23% | Potency [5] | Potency [14] | Potency [6] | Potency [15] | Potency [7] | Potency [8] | Potency [9] | Potency [16] | Potency [17] | Potency [18] | Potency [10] | Potency [19] | Potency [11] | Potency [12] | Potency [20] | Potency [13]

CCC1(c2cnc[nH]2)Cc2ccccc2C1
inactive: Potency [1] | Potency [2] | max response [3] -4.11% | Potency [5] | Potency [14] | Potency [6] | Potency [15] | Potency [7] | Potency [8] | Potency [9] | Potency [16] | Potency [17] | Potency [18] | Potency [10] | Potency [19] | Potency [11] | Potency [12] | Potency [20]

C=CC(C)C#N (stereo not given)
inactive: Potency [1] | Potency [2] | max response [3] 11.1% | Potency [5] | Potency [14] | Potency [6] | Potency [15] | Potency [7] | Potency [8] | Potency [9] | Potency [16] | Potency [18] | Potency [10] | Potency [19] | Potency [11] | Potency [12] | Potency [20] | Potency [13]

CCCCCCCCCCCCCc1ccccc1
inactive: Potency [1] | Potency [2] | max response [3] -7.71% | Potency [5] | Potency [14] | Potency [6] | Potency [15] | Potency [7] | Potency [8] | Potency [9] | Potency [16] | Potency [17] | Potency [18] | Potency [10] | Potency [19] | Potency [11] | Potency [12] | Potency [20] | Potency [13]

CC(C)(C)C1=CC(=O)C=C(C(C)(C)C)C1=O
inactive: Potency [1] | Potency [2] | max response [3] 11.2% | Potency [5] | Potency [14] | Potency [6] | Potency [15] | Potency [7] | Potency [9] | Potency [16] | Potency [17] | Potency [18] | Potency [10] | Potency [19] | Potency [11] | Potency [12] | Potency [20] | Potency [13]

CCO[Si](C)(C)OCC
inactive: Potency [1] | Potency [2] | max response [3] -0.247% | Potency [5] | Potency [14] | Potency [6] | Potency [15] | Potency [7] | Potency [8] | Potency [9] | Potency [16] | Potency [17] | Potency [18] | Potency [10] | Potency [19] | Potency [11] | Potency [12] | Potency [13]

CCCCN(CCCC)CCC(O)c1cc2c(Cl)cc(Cl)cc2c2cc(C(F)(F)F)ccc12 (stereo not given)
active: Potency [15] 23.9 µM
inactive: Potency [1] | Potency [2] | max response [3] -17.9% | Potency [4] | Potency [5] | Potency [7] | Potency [8] | Potency [9] | Potency [17] | Potency [10] | Potency [19] | Potency [11] | Potency [12] | Potency [20] | Potency [13]

CCOC(=O)[C@@](C)(N)Cc1ccc(O)c(O)c1
inactive: Potency [1] | Potency [2] | max response [3] 0.793% | Potency [4] | Potency [14] | Potency [7] | Potency [8] | Potency [18] | Potency [10] | Potency [19] | Potency [11] | Potency [12]

CCOCOCC
inactive: Potency [1] | Potency [2] | max response [3] 5.75% | Potency [4] | Potency [5] | Potency [6] | Potency [15] | Potency [7] | Potency [9] | Potency [16] | Potency [17] | Potency [18] | Potency [10] | Potency [19] | Potency [11] | Potency [12] | Potency [20] | Potency [13]

CC1CCCCN1CCCOC(=O)c1ccc(OC2CCCCC2)cc1 (stereo not given)
active: Potency [1] 15.1 µM | Potency [3] 21.3 µM | Potency [6] 26.8 µM | Potency [15] 26.8 µM | Potency [10] 16.9 µM | Potency [19] 10.7 µM
inactive: Potency [2] | Potency [7] | Potency [9] | Potency [17] | Potency [18] | Potency [11] | Potency [12] | Potency [20] | Potency [13]

CN(C)CCOC(c1ccccc1)c1ccccc1 (tested in a mixture with another compound)
inactive: Potency [1] | Potency [2] | Potency [4] | Potency [5] | Potency [14] | Potency [6] | Potency [15] | Potency [7] | Potency [9] | Potency [16] | Potency [17] | Potency [18] | Potency [10] | Potency [19] | Potency [11] | Potency [12] | Potency [20]

C1CC(COCC2CO2)CCC1COCC1CO1 (stereo not given)
inactive: Potency [1] | Potency [2] | Potency [4] | Potency [5] | Potency [14] | Potency [6] | Potency [15] | Potency [7] | Potency [8] | Potency [16] | Potency [17] | Potency [18] | Potency [10] | Potency [19] | Potency [11] | Potency [12] | Potency [20] | Potency [13]

O=C(Oc1ccccc1)c1cccc(C(=O)Oc2ccccc2)c1
inactive: Potency [1] | Potency [2] | max response [3] 5.48% | Potency [14] | Potency [7] | Potency [9] | Potency [18] | Potency [11] | Potency [12] | Potency [20] | Potency [13]
